Compound activity from PubChem BioAssay.
Rows were chosen to be rich in hits. Some 2.8% of all compounds tested hit in one or more screens of this group.
SMARCA2 activ = increases SMARCA2 function in MMTV reporter cells. 370,000 tested, 1% active. MG213 cells, MMTV-luciferase reporter, dexamethasone, overnight. activation, % at 9.1 µM; in the data active means activation above about 7.8%;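 further: 0% = vehicle wells and 100% = reference activator wells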
KLK7 zymogen act = activators of human kallikrein-7 zymogen. 370,000 tested, 0.9% active. AID 652039. purified proKLK7, EDANS-DABCYL substrate fluorescence; 100% is mature enzyme control, 0% vehicle. activation, % at 7 µM. P49862;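 active means activation above the mean of all tested compounds plus 3 SD, computed per campaign excluding outliers beyond control limits, cut at about 13% in these data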
Target sequence (P49862 whole entry, looked up): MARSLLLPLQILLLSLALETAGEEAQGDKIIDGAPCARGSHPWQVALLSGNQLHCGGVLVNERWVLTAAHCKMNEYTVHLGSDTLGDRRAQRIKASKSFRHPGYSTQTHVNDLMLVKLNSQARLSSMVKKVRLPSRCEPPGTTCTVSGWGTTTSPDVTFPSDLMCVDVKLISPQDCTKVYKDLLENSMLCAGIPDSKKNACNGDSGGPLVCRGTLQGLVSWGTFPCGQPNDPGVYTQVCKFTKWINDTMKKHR
bovine MsrA act = activators of bovine methionine sulfoxide reductase A; purified bovine MsrA, absorbance read-out; activation, % at 10.6 µM; 360,000 tested, 0.3% active; AID 602163; in the data active means activation above about 7.5%;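 further: 0% = vehicle and 100% = reference activator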
MsrA inhibitor = inhibitors of bovine MsrA | purified bovine MsrA, absorbance read-out | inhibition, % at 15.5 µM | 360,000 tested, 0.75% active | AID 651718; in the data active means inhibition above about 4.5%;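 further: 0% = vehicle wells with enzyme and 100% = reference inhibitor wells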
KLK7 act conf = proKLK7 activation, confirmation; shares compounds with KLK7 zymogen act; purified proKLK7, EDANS-DABCYL substrate fluorescence; scaled: vehicle 0, mature enzyme 100; activation, % at 7 µM; 3,200 tested, 68% active; AID 686949;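 active means activation, as change over the incubation, above the mean of all tested compounds plus 3 SD, cut at about 13% in these data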
EDANS-DABCYL int = fluorescence interference counter-screen for KLK7 activators | activation, % at 7 µM | EDANS-DABCYL substrate fluorescence interference, no enzyme, 4 h; solvent 0%, active enzyme control 100% | 3,200 tested, 80% active | shares compounds with KLK7 zymogen act;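 active means activation above the all-compound mean plus 3 SD, ignoring values outside control-based bounds, cut at about 4.8% in these data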;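 further: value is the 4 h activation minus the activation read at time zero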
* = called active by the depositor; x = no result shown.

SMILES	SMARCA2 activ	KLK7 zymogen act	bovine MsrA act	MsrA inhibitor	KLK7 act conf	EDANS-DABCYL int
Cc1cc(=O)oc2c3c(cc(OCC(=O)NCc4ccco4)c12)OC(C)(C)CC3	1	12	0	1	x	x
COc1cc2c(cc1OC)C(C)=NC1(CCCCC1)C2	-1	101*	-3	0	61*	66*
c1ccc(Nc2nc3ccccc3n3cnnc23)cc1	4	1	-2	3	x	x
CCOC(=O)c1csc(NC(=O)C2CCCN(S(=O)(=O)c3ccc([N+](=O)[O-])cc3)C2)n1 (stereo not given)	-6	0	x	x	x	x
O=C(CSc1nc2nc(-c3cccs3)cc(C(F)(F)F)c2c(=O)[nH]1)NCc1ccco1	2	16*	-3	2	-34	-23
O=c1[nH][nH]c2c1C(C1CCCCC1)OC(C1CCCCC1)C2 (stereo not given)	-3	-1	-4	1	x	x
COc1ccc2c(c1)c1ncn(CCCN3CCOCC3)c(=O)c1n2C	0	15*	-2	1	11	20*
CC[C@@H]1C(c2ccccc2)=NN(c2ccc(Br)cc2)[C@H]1C(=O)N1CCOC1=O	0	28*	-3	1	2	1
COc1ccc(Cc2c(-c3cccc(Cl)c3)nc3ccc(C)cn23)c(C)c1	4	0	-3	0	x	x
CCN(CC)CCNC(=O)c1cc2c(s1)-c1ccccc1SC2	0	76*	-9	2	57*	55*
CCCCCCCCN1C(=O)[C@H](CC(=O)N2CCCCC2)C[C@@]2(C(=O)OC)CC(C)(C)CC=C12	0	1	x	-1	x	x
COC(=O)C1CCN(C(=O)COC(=O)c2cc(-c3ccccc3)nc3ccc(OC)cc23)CC1	x	x	-11	x	x	x
Cc1ccccc1N(CC(=O)NC1CCCC1)C(=O)C1(C)CC(=O)N=C2C=CC(Cl)=CN21 (stereo not given)	-3	16*	-2	0	33*	39*
CCOC(=O)[C@]12CCCC=C1N(Cc1ccc3c(c1)OCO3)C(=O)[C@H](CC(=O)N1CCN(C(=O)C3CC3)CC1)C2	-1	0	-2	0	x	x
CCc1ccc(N2CC(C(=O)Nc3ccc(S(=O)(=O)N4CCOCC4)cc3)CC2=O)cc1 (stereo not given)	-2	0	-5	-1	x	x
CC(=O)c1cc2cc(O)ccc2o1	-3	83*	-2	2	71*	64*
O=C(c1cc(-c2cccc(Cl)c2)nc2ccccc12)N1CCN(c2ccccn2)CC1	-2	-1	-2	0	x	x
CCCn1c(N/N=C\C=C\c2ccccc2)nc2c1c(=O)[nH]c(=O)n2C	0	-15	-6	4	x	x
COCC(=O)Nc1ccc(-c2cn3cccnc3n2)cc1	0	25*	-2	0	63*	81*
CC(=O)N1C[C@@H](CO)[C@@H](N(C)C(=O)C(C)(C)C)C[C@H]1c1ccccc1	0	1	-2	-1	x	x
Cn1c(NCc2ccco2)nc2ccccc21	0	1	0	0	x	x
CC(=O)c1ccc(S(=O)(=O)N2CCN(C(=O)C(=O)c3cccc(C(F)(F)F)c3)CC2)cc1	-1	0	x	0	x	x
COc1ccccc1N1CCN(C(c2cccs2)C(C)NC(=O)c2ccncc2)CC1 (stereo not given)	-5	296*	-6	0	0	1
CCN1CCN(Cc2c(O)ccc3c(C)cc(=O)oc23)CC1	-2	44*	-1	4	71*	73*
O=C(Nc1ccccc1N1CCOCC1)c1ccc(N2CCOCC2)c([N+](=O)[O-])c1	-3	0	-11	2	x	x
SMILES	SMARCA2 activ	KLK7 zymogen act	bovine MsrA act	MsrA inhibitor	KLK7 act conf	EDANS-DABCYL int
COc1ccc(C(C)(C)C)cc1NC(=O)CCc1c(C)noc1C	2	1	-1	-1	x	x
CC(C)N(C(=O)[C@H]1C[C@H](CC(=O)NCCN2CCOCC2)C(=O)N2CCc3c([nH]c4cc(-c5ccco5)ccc34)[C@]12C)C(C)C	0	124*	0	0	120*	127*
CN1CCCN(C(=O)c2ccc(Br)s2)CC1	2	0	-5	-1	x	x
COCCNC(=O)C1CCCN(Cc2ccc(C)cc2)CC1 (stereo not given)	-4	0	8	0	x	x
C[C@@H]1ON(C)[C@H]2C[C@H]3c4[nH]c5ccc(-c6ccc7c(c6)OCO7)cc5c4CCN3C(=O)[C@@H]12	-6	-1	-1	0	x	x
CCN(CC)CCn1cnc2c([nH]c3cccc(OC)c32)c1=O	4	67*	0	0	28*	31*
Cc1cc(N2CCN(C)CC2)n2cc(-c3ccc(F)cc3)nc2n1	1	32*	-5	3	6	6.5*
O=C(Nc1c(-c2ccccc2)nc2ncccn12)c1ccc(F)cc1	0	14*	x	x	12	11*
COCCN1CCn2c(nc3cc(NC(=O)NC4CCCCC4)ccc32)C1	0	16*	-6	0	-22	-14
O=C(Nc1ccccc1N1CCOCC1)c1cccc2ccccc12	0	0	-2	-1	x	x
O=[N+]([O-])c1cccc(COc2cccc(CO)c2)c1	-1	1	-4	1	x	x
CC(=O)c1ccc(-c2ccc(C(=O)NCC(c3ccco3)N(C)C)o2)cc1 (stereo not given)	4	19*	-3	4	6	12*
CC(C)c1cc(C(C)C)c(S(=O)(=O)N2CCC(C(=O)NCC3COCCO3)CC2)c(C(C)C)c1 (stereo not given)	-4	0	x	x	x	x
O=C(N[C@H]1CC[C@@H]2SC[C@@H](C(=O)O)N2C1=O)OCC1c2ccccc2-c2ccccc21	0	0	x	x	x	x
CN(C(=O)COC(=O)c1ccccc1NCCO)C1CCS(=O)(=O)C1 (stereo not given)	-1	14*	-2	2	40*	42*
CCN(CC)S(=O)(=O)c1cccc2cc(C(=O)O)c(O)cc12	0	22*	-1	0	74*	73*
O=C(NCc1ccco1)c1cc2ccc(O)cc2oc1=O	5	49*	-9	1	58*	71*
CCN(C(=O)CSc1nnc(-c2cccnc2)n1Cc1ccco1)c1ccccc1	-5	0	x	x	x	x
C/C=C1\NC(=O)[C@H](CC(N)=O)N(C)C(=O)C([C@@H](C)O)NC(=O)C(CCCc2ccc(OC)cc2)NC(=O)[C@H](C(C)C)NC(=O)/C(=C\C)NC(=O)[C@H](O)[C@@H](C[C@@H](O)CCCCCCC)NC(=O)[C@H](C)NC(=O)CN(C)C(=O)[C@H](CCC(N)=O)NC1=O (stereo not given in full)	-1	-1	1	0	x	x
CCOc1ccc(CCNC(=O)COC(=O)c2nccnc2N)cc1OCC	-2	30*	-2	1	63*	55*
Cc1ccc(S(=O)(=O)NC(C(=O)Oc2ccc3c(C(F)(F)F)cc(=O)oc3c2)c2ccccc2)cc1 (stereo not given)	-2	48*	-3	2	55*	73*
CNc1cnc(-c2ccc(C(=O)N3CCOCC3)cc2)cn1	4	20*	-2	2	20*	22*
